The target in experiment [1] is 6-phosphogluconate dehydrogenase, decarboxylating (Homo sapiens) (UniProt P52209). As to the kind of experiment: inhibition of human phosphogluconate dehydrogenase – biochemical, recombinant enzyme, NADPH absorbance, primary screen (AID 1159550;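 active = at least 20% inhibition of 6-phosphogluconate dehydrogenase activity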). To be noted: recombinant 6PGD, NADPH absorbance 341 nm; at 10 µM; stronger effect = higher value.
The nature of experiment [2]: EMT-state selective cytotoxicity in co-culture – imaging, PC-3E GFP, TEM4-18 mCherry, primary screen (AID 1345086;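 active = compounds killing one labelled cell type while sparing the other, by normalised counts and ratio limits, not self-fluorescent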;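 for all read-outs here: cells exposed to compound for 72 h before imaging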;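 for red/green cell ratio (normalised): normalised mesenchymal count divided by normalised epithelial count so high means epithelial killing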). To be noted: PC-3E GFP / TEM4-18 mCherry co-culture, imaging cell counts, at 1 µM; for red/green cell ratio (normalised): actives lie on both sides, counts scaled to control wells, 1 = unselective.
Experiment [3] in a line: MELAS cybrid and Rieske KO viability enhancers – cell-based, MELAS cybrids, Rieske KO mouse fibroblasts, CellTiter-Glo, primary screen (AID 1508586;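 active = mean z-score across replicates of 1.96 or higher in either the MELAS or the Rieske mutant cell line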;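 note: z relative to plate mean and SD of compound and empty wells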). Particulars: low glucose.
Experiment [4] in a line: drug combination growth inhibition, ovarian cancer – cell-based, oncology-focused library, rucaparib conditional, profiling panel (AID 1508598). To be noted: patient-derived ovarian cancer cells, CellTiter-Glo viability, 144 h, stronger effect = lower value. A general note: In ATP-based viability assays light output follows the ATP content of the culture.
Experiment [5] deals with NAD(+) hydrolase SARM1 (Homo sapiens) (UniProt Q6SZW1). As to the kind of experiment: blocking NAD cleavage by SARM1 SAM-TIR – cell lysate, NAD-Glo luminescence (AID 1508614;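 active = compound whose remaining NAD level is above about 45 nM, limit read from the data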;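 note: higher remaining NAD means stronger inhibition of SARM1 NADase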). To be noted: SAM-TIR HEK293T lysate NADase, at 1 µM, stronger effect = higher value.
NAD(+) hydrolase SARM1 (Homo sapiens), sequence (Q6SZW1 whole entry, looked up, the tested form may be a part): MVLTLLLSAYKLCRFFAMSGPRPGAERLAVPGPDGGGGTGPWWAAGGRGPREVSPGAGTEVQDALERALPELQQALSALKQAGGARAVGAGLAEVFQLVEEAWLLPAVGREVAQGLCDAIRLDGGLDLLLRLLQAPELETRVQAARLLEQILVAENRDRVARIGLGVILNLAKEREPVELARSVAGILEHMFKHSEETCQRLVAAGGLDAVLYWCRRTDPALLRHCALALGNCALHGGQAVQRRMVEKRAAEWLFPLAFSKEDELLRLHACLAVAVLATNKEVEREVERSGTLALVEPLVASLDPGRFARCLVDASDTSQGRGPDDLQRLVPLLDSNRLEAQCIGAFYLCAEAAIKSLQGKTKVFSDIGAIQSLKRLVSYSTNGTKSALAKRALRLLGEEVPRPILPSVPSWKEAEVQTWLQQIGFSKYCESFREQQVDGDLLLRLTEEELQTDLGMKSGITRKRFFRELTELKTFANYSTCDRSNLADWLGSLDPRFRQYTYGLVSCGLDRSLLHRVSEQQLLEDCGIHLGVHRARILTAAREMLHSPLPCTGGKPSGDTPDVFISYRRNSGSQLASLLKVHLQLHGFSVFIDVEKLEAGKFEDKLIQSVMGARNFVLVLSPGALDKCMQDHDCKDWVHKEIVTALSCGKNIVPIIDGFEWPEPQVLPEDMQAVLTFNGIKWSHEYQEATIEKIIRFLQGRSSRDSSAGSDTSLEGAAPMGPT
Experiment [6] deals with Mitogen-activated protein kinase 7 (Homo sapiens) (UniProt Q13164). In words: Gal4-ERK5 driven luciferase induction – cell-based, HTS, primary screen (AID 1508626;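 active = luciferase signal above three times the same-plate solvent-only control wells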;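 note: luciferase driven by Gal4-ERK5 fusion binding five Gal4 sites before minimal TATA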). To be noted: HeLa Gal4-ERK5 transactivation, 18 h, at 5 µM, stronger effect = higher value.
Mitogen-activated protein kinase 7 (Homo sapiens), sequence (Q13164 whole entry, looked up, the tested form may be a part): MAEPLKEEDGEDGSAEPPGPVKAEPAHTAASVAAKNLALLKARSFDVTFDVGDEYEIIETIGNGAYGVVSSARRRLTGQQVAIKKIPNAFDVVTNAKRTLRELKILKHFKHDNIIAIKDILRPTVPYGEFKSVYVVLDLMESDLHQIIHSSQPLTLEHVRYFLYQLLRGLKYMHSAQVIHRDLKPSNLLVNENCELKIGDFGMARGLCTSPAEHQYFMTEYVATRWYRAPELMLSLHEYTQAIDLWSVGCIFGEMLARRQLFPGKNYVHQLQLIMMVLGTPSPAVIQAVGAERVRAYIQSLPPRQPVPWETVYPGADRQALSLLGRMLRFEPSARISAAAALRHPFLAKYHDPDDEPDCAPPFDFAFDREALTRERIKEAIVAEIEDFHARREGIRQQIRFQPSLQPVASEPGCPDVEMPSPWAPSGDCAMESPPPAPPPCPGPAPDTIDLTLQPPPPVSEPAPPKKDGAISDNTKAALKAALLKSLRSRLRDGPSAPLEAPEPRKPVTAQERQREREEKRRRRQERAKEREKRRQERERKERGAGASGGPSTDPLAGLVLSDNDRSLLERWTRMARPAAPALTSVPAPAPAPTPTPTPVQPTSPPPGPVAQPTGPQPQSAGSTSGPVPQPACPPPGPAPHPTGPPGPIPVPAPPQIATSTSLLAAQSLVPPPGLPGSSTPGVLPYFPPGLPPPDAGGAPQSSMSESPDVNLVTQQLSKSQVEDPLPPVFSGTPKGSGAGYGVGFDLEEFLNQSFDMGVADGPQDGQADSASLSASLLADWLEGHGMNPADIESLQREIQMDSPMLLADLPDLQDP
A short description of experiment [7]: galactose survival enhancers in mitochondrial complex I cybrids – cell-based, galactose medium, ATP luminescence, primary screen (AID 1645843;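 active = z-score of at least 1.8 in each of two replicates, scored against plate mean and spread of sample wells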;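 note: positive z means more ATP and so rescue of galactose-driven cybrid death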). To be noted: complex I mutant cybrid cells, 72 h, stronger effect = higher value.
Experiment [8] in a line: P. berghei load reduction in hepatocytes – cell-based, HepG2, luciferase luminescence, HepG2 viability, primary screen (AID 624349; in the data active = parasite load remaining mostly below about 12%, no sharp cut-off; inactive = mostly above about 10%;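 note: 100% = mean of DMSO negative control wells on the same plate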). To be noted: P. berghei liver stage in HepG2, luciferase luminescence, concentration not given here; parasite load remaining: stronger effect = lower value; viability: measured here: HepG2 viability without parasites.
Experiment [9] in a line: viability loss with induced miR-34 in A549 – imaging, A549 dox-inducible miR-34, nuclei and caspase counts, primary screen (AID 1347080;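 active = compounds whose cell count with miR-34 switched on is under 0.7 times the count with it off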). Particulars: A549 miR-34 inducible, Hoechst nuclei count, 48 h.
The mark [10] stands for this setting: measured here: epithelial PC-3E GFP cell survival.
Setting [11] is: measured here: mesenchymal TEM4-18 mCherry cell survival.
[12] abbreviates: MELAS cybrid survival, CellTiter-Glo 48 h, stronger effect = higher value.
Where [13] appears, read: Rieske KO mouse fibroblast survival, CellTiter-Glo 72 h.
Setting [14] is: stronger effect = lower value, cell number ratio, induced over uninduced.
[15] abbreviates: measured here: relative caspase fold change +Dox/-Dox.
Setting [16] is: measured here: total cells with miR-34 induction, stronger effect = lower value.
Setting [17] is: measured here: total cells without miR-34 induction.

Structures are written as SMILES. “And” between values parts separate entries of the source, which are not always exact repeats. Equal entries are not always repeated. The source made the active and inactive calls.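 Rule for the calls, unless noted: active = normalized viability below 100% at a tested concentration; inactive = the rest.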

6-phosphogluconate dehydrogenase, decarboxylating (Homo sapiens), sequence (P52209 whole entry, looked up): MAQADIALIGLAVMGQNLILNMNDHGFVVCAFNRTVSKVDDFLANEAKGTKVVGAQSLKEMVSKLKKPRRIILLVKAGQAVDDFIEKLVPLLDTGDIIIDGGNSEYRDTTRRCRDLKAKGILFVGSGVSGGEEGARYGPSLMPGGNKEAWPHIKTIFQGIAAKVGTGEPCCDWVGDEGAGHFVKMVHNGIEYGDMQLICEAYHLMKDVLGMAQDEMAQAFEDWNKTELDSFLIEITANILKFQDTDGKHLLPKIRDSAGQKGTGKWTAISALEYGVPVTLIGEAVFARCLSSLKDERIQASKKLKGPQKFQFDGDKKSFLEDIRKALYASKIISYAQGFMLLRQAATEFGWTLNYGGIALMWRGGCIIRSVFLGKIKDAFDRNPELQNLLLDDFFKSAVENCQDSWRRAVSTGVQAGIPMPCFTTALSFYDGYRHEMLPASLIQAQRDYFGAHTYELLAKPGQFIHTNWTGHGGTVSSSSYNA

As a reminder, the inhibition is the drop in the measured response relative to a control, in per cent. One may read the viability as a read-out of living cells in per cent, often relative to untreated cells. Regarding `COc1c(C)c2c(c(O)c1C/C=C(\C)CCC(=O)O)C(=O)OC2`, the inhibition in [1] is -6.15% (inactive). Also, the red/green cell ratio (normalised) in experiment [2] is 0.6 (active). The values for the normalised cell number in [2] (setting [10]) and in [2] (setting [11]) were 0.58 and 0.35, respectively. Also, the z-score in experiment [3] (setting [12]) is -0.0503; in experiment [3] (setting [13]), 2.98; in [7] it was 1.33 (inactive) and 1.68 (inactive). Moreover, the viability in experiment [4] (at 0.000305 µM, OCI-C5x cells, with rucaparib 10 µM, 100% = cells with rucaparib alone) is 117% (inactive); in [4] (at 0.000305 µM, OCI-C5x cells, without rucaparib), 124% (inactive); in [4] (at 0.000305 µM, OCI-P5x cells, with rucaparib 20 µM, 100% = cells with rucaparib alone), 87.8% (active); in [4] (at 0.000305 µM, OCI-P5x cells, without rucaparib), 96% (active); in [4] (at 0.00122 µM, OCI-C5x cells, with rucaparib 10 µM, 100% = cells with rucaparib alone), 121% (inactive); in experiment [4] (at 0.00122 µM, OCI-C5x cells, without rucaparib), 126% (inactive). Moreover, the viability in experiment [4] (at 0.00122 µM, OCI-P5x cells, with rucaparib 20 µM, 100% = cells with rucaparib alone) was 90.6% (active); in experiment [4] (at 0.00122 µM, OCI-P5x cells, without rucaparib), 103% (inactive); in experiment [4] (at 0.00488 µM, OCI-C5x cells, with rucaparib 10 µM, 100% = cells with rucaparib alone), 129% (inactive); in [4] (at 0.00488 µM, OCI-C5x cells, without rucaparib), 128% (inactive); in experiment [4] (at 0.00488 µM, OCI-P5x cells, with rucaparib 20 µM, 100% = cells with rucaparib alone) it was 96.9% (active); in experiment [4] (at 0.00488 µM, OCI-P5x cells, without rucaparib), 109% (inactive). The viability in [4] (at 0.0195 µM, OCI-C5x cells, with rucaparib 10 µM, 100% = cells with rucaparib alone) was 121% (inactive); in experiment [4] (at 0.0195 µM, OCI-C5x cells, without rucaparib), 129% (inactive); in experiment [4] (at 0.0195 µM, OCI-P5x cells, with rucaparib 20 µM, 100% = cells with rucaparib alone) it was 95.2% (active); in [4] (at 0.0195 µM, OCI-P5x cells, without rucaparib) it was 112% (inactive); in [4] (at 0.0781 µM, OCI-C5x cells, with rucaparib 10 µM, 100% = cells with rucaparib alone), 166% (inactive); in [4] (at 0.0781 µM, OCI-C5x cells, without rucaparib) it was 162% (inactive). Also, the viability in [4] (at 0.0781 µM, OCI-P5x cells, with rucaparib 20 µM, 100% = cells with rucaparib alone) was 97.4% (active); in experiment [4] (at 0.0781 µM, OCI-P5x cells, without rucaparib) it was 97% (active); in experiment [4] (at 0.313 µM, OCI-C5x cells, with rucaparib 10 µM, 100% = cells with rucaparib alone), 180% (inactive); in [4] (at 0.313 µM, OCI-C5x cells, without rucaparib) it was 189% (inactive); in experiment [4] (at 0.313 µM, OCI-P5x cells, with rucaparib 20 µM, 100% = cells with rucaparib alone), 85.4% (active); in experiment [4] (at 0.313 µM, OCI-P5x cells, without rucaparib) it was 62.1% (active). In addition, the viability in [4] (at 1.25 µM, OCI-C5x cells, with rucaparib 10 µM, 100% = cells with rucaparib alone) was 128% (inactive); in [4] (at 1.25 µM, OCI-C5x cells, without rucaparib) it was 117% (inactive); in experiment [4] (at 1.25 µM, OCI-P5x cells, with rucaparib 20 µM, 100% = cells with rucaparib alone) it was 70% (active); in experiment [4] (at 1.25 µM, OCI-P5x cells, without rucaparib), 40.7% (active); in experiment [4] (at 5 µM, OCI-C5x cells, with rucaparib 10 µM, 100% = cells with rucaparib alone) it was 73.1% (active); in experiment [4] (at 5 µM, OCI-C5x cells, without rucaparib), 56.4% (active). In addition, the viability is 46.2% (active) in [4] (at 5 µM, OCI-P5x cells, with rucaparib 20 µM, 100% = cells with rucaparib alone) and 30.7% (active) in experiment [4] (at 5 µM, OCI-P5x cells, without rucaparib). In [5], the remaining NAD was 10 nM (inactive). Also, in [6], the luciferase signal is 48 AU (inactive).
For the compound `CCCCCCCCCCCC1=C(O)C(=O)C=C(O)C1=O`, the parasite load remaining in experiment [8] was 136% (inactive). In addition, the viability in [8] was 84.4%. In addition, the inhibition in experiment [1] was 15% (inactive). Besides, the red/green cell ratio (normalised) in experiment [2] was 0.91 (inactive). For the same compound, the values for the normalised cell number in experiment [2] (setting [10]) and in [2] (setting [11]) were 1.09 and 1, respectively. The fold change in experiment [9] (setting [14]) is 0.793 (inactive) and 1.27 (inactive); in [9] (setting [15]) it was 2.63 and 0.764. Further, the cell count in experiment [9] (setting [16]) was 7270 and 2440; in [9] (setting [17]) it was 9160 and 1930. In addition, the z-score in [3] (setting [12]) is -0.242 (inactive); in experiment [3] (setting [13]), -0.154; in experiment [7], -0.595 (inactive). In addition, the luciferase signal in [6] is 40 AU (inactive).
As for `CC1=C(CCC(=O)O)c2cc3nc(cc4[nH]c(cc5[nH]c(cc1n2)c(C)c5C(C)O)c(C)c4C(C)O)C(C)=C3CCC(=O)O` (stereo not drawn), the inhibition in [1] was 12.1% (inactive). Further, the red/green cell ratio (normalised) in [2] is 1.39 (inactive). In addition, the values for the normalised cell number in [2] (setting [10]) and in [2] (setting [11]) were 0.93 and 1.29, respectively.
`O=C(O)c1cccnc1C(=O)O`: the parasite load remaining in experiment [8] is 83.9% (inactive). Besides, the viability in experiment [8] worked out at 75.4%. In [1], the inhibition was 2.35% (inactive). In [2], the red/green cell ratio (normalised) is 0.71 (inactive). Moreover, the normalised cell number in experiment [2] (setting [10]) stood at 1.39; in [2] (setting [11]), 0.99. The fold change in experiment [9] (setting [14]) was 0.98 (inactive) and 0.953 (inactive); in experiment [9] (setting [15]) it was 1.66 and 1.07. The cell count is 9820 and 8590 in experiment [9] (setting [16]); 10000 and 9010 in experiment [9] (setting [17]). For the same compound, the luciferase signal in experiment [6] was 84 AU (inactive). For the same compound, the z-score in experiment [7] is 0.32 (inactive) and -0.225 (inactive).
With `CCCCCCCC/C=C/CCCCCCCCOP(=O)([O-])OCC[N+](C)(C)C`, in experiment [1], the inhibition was 17.1% (inactive). Moreover, in experiment [2], the red/green cell ratio (normalised) was 0.71 (inactive). The normalised cell number in experiment [2] (setting [10]) came out at 1.36; in experiment [2] (setting [11]) it was 0.96.
The matching figures for `CC(C)=CCCC1(C)C=Cc2c(O)c3c(c(CC=C(C)C)c2O1)OC12C(=CCCC1C(C)(C)O[C@@]2(C/C=C(\C)C(=O)O)C(=O)O)C3=O` (stereo partly drawn): 0.371% (inactive), 0.93 (inactive), 1.16 and 1.08.
The matching figures for `COc1cccc(-c2cc(=O)c3cc(OC)ccc3o2)c1`: -1.86% (inactive), 1.05 (inactive), 0.89 and 0.94.

The values are drawn from PubChem BioAssay.
